# Compound activity as filed in PubChem BioAssay.
# Most compounds without a hit are left out; they make up all but 3.7% or so of the library.
# Tau fluor counter – Counterscreen qHTS for Inhibitors of Tau Fibril Formation, Fluorescence Polarization. Potency, µM (titrated, usually from 57.7 µM), for the others: top-dose activity change, negative = decrease. 0.93% of 280,000 active. tau K18 P301L Alexa594 fluorescence, heparin fibrillization; also: % is scaled to controls: 0 for no effect and ±100 for the full control effect; nearly all actives have a fitted effect of over 55% in size
#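 Human tau K18 P301L (15 uM unlabeled, 0.24 uM Alexa 594-labeled) in 100 mM sodium acetate pH 7 with 20 uM heparin, 6 hr at 37 C. ThT 30 uM added, 1 hr ambient; Alexa 594 FP and total fluorescence read at 555/632 nm.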
# Tau ThT inhib – qHTS for Inhibitors of Tau Fibril Formation, Thioflavin T Binding; AID 1460, 2008; Potency, µM (highest dose often 57.4 µM), for the others: at the highest dose activity, negative = inhibition, hits mostly inhibitors; 2.1% of 270,000 active; recombinant tau K18 P301L (four-repeat tau fragment), heparin-induced fibrillization, ThT fluorescence; Microtubule-associated protein tau (Homo sapiens), P10636; also: % is scaled to controls: 0 for no effect and ±100 for the full control effect; nearly all actives have a fitted effect of over 55% in size
# Target sequence (P10636 561-689 P618L limits assumed): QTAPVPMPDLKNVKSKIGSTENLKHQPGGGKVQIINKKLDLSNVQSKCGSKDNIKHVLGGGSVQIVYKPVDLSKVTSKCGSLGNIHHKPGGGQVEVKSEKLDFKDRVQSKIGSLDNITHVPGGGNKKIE
#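 Heparin-induced (20 uM) aggregation of recombinant human K18 P301L tau, 15 uM unlabeled with 0.24 uM labeled, pH 7 acetate buffer, 6 hr at 37 C with compound. Fibrils quantified by 30 uM ThT fluorescence after 1 hr ambient incubation.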
# HttQ103 aggreg – qHTS Multiplex Assay to Identify Dual Action Probes in a Cell Model of Huntington: Aggregate Formation (GFP); PC12 HttQ103-GFP aggregates, Acumen cytometry, 40 h; Potency, µM (top dose mostly 46.1 µM), for the others: top-dose activity change, negative = inhibition, most hits filed as inhibitors; 1.1% of 220,000 active; AID 1688, 2009; also: % is scaled to controls: 0 for no effect and ±100 for the full control effect; nearly all actives have a fitted effect of over 60% in size
#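 PC12 cells with ecdysone-inducible HTT exon1 Q103-GFP, induced by 100 nM tebufenozide, given compounds in a concentration series. GFP aggregates (1–25 um, 6 SD above background) counted in lysates by laser-scanning cytometry, 488 nm excitation.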
# Tau FP inhib – qHTS for Inhibitors of Tau Fibril Formation, Fluorescence Polarization; K18 P301L tau heparin fibrillization, Alexa594 FP, 6 h; 0.39% of 280,000 active; Potency, µM (doses to about 57.7 µM), for inactives: at the top dose activity, negative = inhibition, usual class: inhibitors; AID 1468, 2008; Microtubule-associated protein tau (Homo sapiens), P10636; also: % is scaled to controls: 0 for no effect and ±100 for the full control effect; nearly all actives have a fitted effect of over 55% in size
#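 Human tau K18 […] P301L fragment, 15 uM unlabeled plus 0.24 uM Alexa 594-labeled tau (final), with compound and 20 uM heparin in 100 mM sodium acetate pH 7; 6 hr at 37 C, then Alexa 594 FP read.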
# HTT cytoprotect – qHTS Multiplex Assay to Identify Dual Action Probes in a Cell Model of Huntington: Cytoprotection (ATP). Potency, µM (series often up to 56.4 µM), for inactives: cytoprotection (ATP increase), usual class: activators. PC12 HTT-Q103 induced, cytoprotection, ATP luminescence, 40 h. AID 1471, 2008. 0.14% of 230,000 active; also: % of control where 0% means no effect; nearly all actives have a fitted effect of over 45% in size
#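 Stable PC12 Q103-GFP cells in serum-supplemented, phenol red-free DMEM; induction by tebufenozide at 100 nM final; compound dose series; cell viability quantified luminescently from ATP.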
# Active calls of the source: *; ? = inconclusive; · = no result shown; [ ] = another dose, or the depositor's remark. Calls follow the shape of the dose curve; as a rule, active = well fitted curve in the direction sought with a large enough effect; inconclusive = small, poorly fitted or top-dose-only effect, or another doubt; inactive = no such curve, though single readings can be large; an effect the other way counts as inactive or inconclusive. Potency is read from the fitted curve at half-maximal effect.
SMILES,Tau fluor counter,Tau ThT inhib,HttQ103 aggreg,Tau FP inhib,HTT cytoprotect
Nc1cc(S(N)(=O)=O)ccc1SSc1ccc(S(N)(=O)=O)cc1N,·,·,·,·,-9%[10 µM]
CC/C(=N\Nc1ccc([N+](=O)[O-])cc1)c1ccccc1,?,2µM*,?,-10%,-29%[10 µM]
CCOc1ccccc1NC(=O)N1c2ccccc2Sc2ccccc21,-26%,?,·,-21%,·
COc1cccc(N2CCN(c3ncnc4c3[nH]c3ccccc34)CC2C)c1 (stereo unspecified),14µM*[quencher],?,11µM*,?,-8%[10 µM]
O=[N+]([O-])c1cc(S(=O)(=O)C(F)(F)F)ccc1Sc1nc2ccccc2[nH]1,13µM*[quencher],25µM*,?,-14%,-103%
N#CC(C#N)=C1C=CC=CN1/C(=C\c1ccco1)C(=O)c1ccc(Br)cc1,-28%,11µM*,?,?,32%[10 µM]
O=C(N[C@H]1CCCc2ccccc21)O[C@@H]1C(=O)c2cc(Br)ccc2O[C@H]1c1ccc2c(c1)OCO2,-3%,-8%,·,-1%,-47%
CC(=O)c1ccc(N2CCN(C(=S)Nc3ccc(Oc4ccccc4)cc3)CC2)cc1,-21%,?,13µM*,-14%,-54%
COc1ccc(-c2ccc3c(N)c(C(=O)NCc4ccc(C)cc4)sc3n2)cc1,?,-8%,·,-5%,·
O=c1c(C/C=C/c2ccccc2)c(O)ccn1CCc1c[nH]c2ccccc12,18µM*[quencher],-16%,13%,-5%,19%
Cc1cccc(-c2nnc(C3CCN(S(=O)(=O)c4cccc(Cl)c4)CC3)o2)c1,-18%,?,·,0%,·
CCOc1cc(C2NC(=O)c3c(sc4c3CCN(C)C4)N2)ccc1OC(=O)c1ccc(Br)cc1 (stereo unspecified),-9%,?,·,-9%,·
CCCCOC(=O)CCc1nc2ccccc2[nH]c1=O,-11%,-6%,8%,-6%,-9%
CCn1c(O)c(C2=c3ccccc3=NC2=O)c2cc(Br)ccc21,3%,4%,10%,8%,-11%
Nc1c(S(=O)(=O)c2cccc(Cl)c2)c2nc3ccccc3nc2n1/N=C/c1ccc(O)c(O)c1,5.6µM*[quencher],?,?,?,-71%
FC(F)(F)c1cccc(NC(=S)NNC(=S)Nc2ccc(Cl)cc2)c1,8.9µM*[quencher],·,-11%[9.22 µM],?,22%[10 µM]
CCOc1cc(/C=C2\N=C(SCC)SC2=O)cc([N+](=O)[O-])c1OC(C)=O,?,4µM*,-20%,-10%,-3%
C[C@@]12CC[C@@H]3[C@@H](CC[C@H]4C[C@@H](O)CC[C@]43C)[C@H]1CC[C@@H]2c1cc(C(F)(F)F)n[nH]1,·,·,·,·,-6%[10 µM]
O=C(Nc1nc(-c2cccc([N+](=O)[O-])c2)cs1)C(c1ccccc1)c1ccccc1,?,-20%,16µM*,-4%,4%[10 µM]
Cc1ccc(-n2nc(C)c3c2OC(N)=C(C#N)C3c2ccco2)cc1 (stereo unspecified),?,25µM*,5%,-11%,-5%
Cc1cccc(C(=O)NC2(C(F)(F)F)N=C(c3ccccc3)N(Cc3ccccc3)C2=O)c1 (stereo unspecified),-10%,?,·,-6%,·
N#C/C(=C\NC(=S)c1ccncc1)c1nc2ccccc2s1,·,·,·,·,-7%[10 µM]
O=C(Nc1cc(Sc2ccccn2)cc([N+](=O)[O-])c1)c1cccc(Cl)c1,3%,5%,-7%,3%,11%[1.9 µM]
O=C(O)c1ccccc1/C=N/N1CCN(C2c3ccccc3-c3ccccc32)CC1,-4%,-10%,4%[9.22 µM],-7%,17%[10 µM]
NCC(=O)NC1(C(=O)O)CCCC1,·,·,·,·,0%[10 µM]
SMILES,Tau fluor counter,Tau ThT inhib,HttQ103 aggreg,Tau FP inhib,HTT cytoprotect
C=CCC(Nc1ccccc1)C12C=CC(O1)C(C(=O)OC)=C2C(=O)OC (stereo unspecified),-30%,7.9µM*,-4%[1.84 µM],-1%,14%[1.9 µM]
COc1ccnc(CSC(N)=Nc2ccc(F)cc2)c1,-24%,28µM*,7%,?,14%[1.9 µM]
Nc1ncnc2c1ncn2[C@@H]1O[C@H](COP(=O)(O)OP(=O)(O)OP(=O)(O)OP(=O)(O)OC[C@@H]2O[C@H](n3cnc4c(N)ncnc43)[C@@H](O)[C@@H]2O)[C@H](O)[C@H]1O,-1%,-11%,·,9%,·
CC(C)c1ccc(S(=O)(=O)/N=C2/C=CC(=O)c3ccccc32)cc1,?,28µM*,?,?,-29%
Cc1nn(C)c(C)c1CN(C)S(=O)(=O)c1ccc2ccccc2c1,-5%,-8%,7.9µM*,0%,?
O=C(Nc1nc2ccc(F)cc2s1)C1CCN(S(=O)(=O)c2cc([N+](=O)[O-])ccc2Cl)CC1,7.1µM*[quencher],?,?,?,23%[10 µM]
C[C@H]1C[C@H]2[C@H]3CCC4=CC(=O)C=C[C@@]4(C)[C@]3(F)[C@H](O)C[C@]2(C)[C@@]1(O)C(=O)COP(=O)(O)O,·,·,·,·,-22%[10 µM]
Cc1nnc(Sc2cc(NCCO)c([N+](=O)[O-])c3nonc23)s1,?,7.9µM*,?,?,-195%
c1ccc(N2CCN(c3nc4cc5c(cc4s3)OCO5)CC2)cc1,-18%,2.5µM*,0%,-4%,-11%[10 µM]
O=C(N/N=C/c1ccc([N+](=O)[O-])s1)c1ccccc1Br,-22%,-18%,?,7%,-74%
N#CC1=C(S)N(c2ccccc2)C(c2ccco2)NC1=O (stereo unspecified),-10%,4%,-5%[9.22 µM],-12%,23%[10 µM]
O=C1NC(=S)N/C1=C/c1cc([N+](=O)[O-])ccc1O,-20%,16µM*,1%,-1%,-7%[10 µM]
COc1ccc(-c2nc(/C=C3\C(C)=Nc4ccccc43)c(O)o2)cc1,8.9µM*[quencher],4µM*,24%,?,-39%
CCOc1cc(/C=N/NC(=O)CNc2cccc(C)c2)ccc1OC(=O)c1ccccc1,14µM*[quencher],?,11%,10%,-15%
COC(=O)c1[nH]c2cc(OC)ccc2c1NC(=O)CN1CCN(c2cccc(C)c2)C(C)C1 (stereo unspecified),14µM*[quencher],?,?,?,-56%
Nc1nc(N)c2nc(CNc3ccc(C(=O)N[C@H](CCC(=O)O)C(=O)O)cc3)cnc2n1,·,·,·,·,-21%[1.9 µM]
Cc1cccc(C)c1N/C=C/c1onc(C)c1[N+](=O)[O-],1%,4%,-4%,0%,-13%
O=C(/C(=C/O)N=Nc1ccccc1)c1ccco1,-13%,20µM*,20%,6%,35%[10 µM]
CN1C(=S)N(c2cccnc2)C(=O)/C1=C\c1ccc(C(C)(C)C)cc1,-1%,?,-24%,8%,-16%[10 µM]
O=S(=O)(Nc1cccc(Cl)c1)c1ccc2[nH]c3c(c2c1)CCCCCC3,8.9µM*[quencher],-10%,·,?,·
COc1ccccc1CNc1nc(-c2ccco2)nn1C(=O)c1ccccc1[N+](=O)[O-],?,?,·,-3%,·
